PubChem BioAssay AID1671193 (National Center for Advancing Translational Sciences (NCATS), 2021)
About 180 (0.12%) of roughly 150,000 compounds were called active. Entries that show only a call come without a potency. Roughly 6% stayed inconclusive and do not appear here. Many of the other results were omitted from the sample, so actives are more common in it than they were. A number with no mark means an inactive call. Calls come from the whole dose curve; as a rule, active = well fitted cell-killing curve with a large enough effect; inconclusive = small, poorly fitted or top-dose-only effect, or effect the other way; inactive = flat fitted curve, though single readings scatter.

Assay: GF-AFC viability counterscreen for inhibitors of alpha-synuclein gene (SNCA) expression; note: nearly all actives have a fitted effect of over 30% in size
Conditions: HEK-293-SNCA-luc viability, GF-AFC fluorescence, 24 h; series mostly up to 57.1 µM
From the text: Assay Submitter (PI): Daniel R. Scoles Ph.D.
Department of Neurology, University of Utah, Salt Lake City, Utah
Accumulation of alpha-synuclein is a main underlying pathological feature of Parkinson's disease (PD) and alpha-synucleinopathies, for which lowering expression of the alpha-synuclein gene (SNCA) is a potential therapeutic avenue. Using a cell-based luciferase reporter of SNCA expression we performed a quantitative high throughput screen (qHTS) of 155,885 compounds in dose response. The screening assay was generated using genome editing to insert the luciferase gene downstream and in frame of the SNCA gene in HEK-293 cells (1). A viability counterscreen using GF-AFC was used to eliminate cytotoxic and false positive compounds. After in silico analysis (clustering, removal of frequent hitter nuisance chemotypes), inhibitor compounds from the primary screen were selected for follow up and re-tested at 11-doses in the SNCA-luc cells (luciferase and GF-AFC confirmation), and in CMV-luc expressing cell line to flag general transcriptional repressors.
Described herein are the results of the GF-AFC viability counterscreen for SNCA inhibitors; inactivity (no decrease in fluorescence signal, not cytotoxic) is the desired output for this assay.
1. Dansithong, W., Paul, S., Scoles, D. R., Pulst, S. M., and Huynh, D. P. (2015) Generation of SNCA Cell Models Using Zinc Finger Nuclease (ZFN) Technology for Efficient High-Throughput Drug Screening. PLoS ONE 10, e0136930.
SEQUENCE No. (e.g., 1, 2, 3, etc.); […] (e.g., Cells, Incubation, Reagent, etc.); VALUE; DESCRIPTION
1; Cells; 4 uL; Dispense 1500 HEK-293-SNCA-luc cells/well into Greiner 1536-well white / solid bottom tissue culture treated plate. The plate was covered with metal lids with gas-exchange holes.
2; Incubate; 24 hours; Incubate at 37C, 5% CO2, 95% RH.
3; Compounds; 23 nL; Compounds and controls were transferred via a Kalypsys Pin Tool (Wako USA) equipped with a 1536-slotted pin array. The plate was covered with metal lids with gas-exchange holes.
4; Incubate; 24 hours; Incubate at 37C, 5% CO2, 95% RH.
5; Dispense; 1 uL; Dispense Gly-Phe-7-amino-4-trifluoromethylcoumarin (GF-AFC, prepared at 125 uM in PBS) was added. The plate was covered with metal lids with gas-exchange holes.
6; Incubate; 30 min; Incubate at 37C, 5% CO2.
7; Detector; Fluorescence; Measure fluorescence with ViewLux microplate reader (PerkinElmer) equipped with 405/10 excitation and 540/25 emission filters.
8; Dispense; 3 uL; Dispense ONE-Glo ([…]) lucifase detection reagent was added to each well. Plates were covered with metal lids with gas-exchange holes.
9; Incubate; 15 min; Incubate at room temperature.
10; Detector; Luminescence; Measure luminescence with ViewLux microplate reader (PerkinElmer) equipped with clear filters.
NOTES (numbers refer to sequence above)
1; HEK-293-SNCA-luc were cultured and suspended in phenol-red free DMEM (4.5 g/L glucose, 25 mM HEPES, cat #21063 (Thermo)).
3; Compounds were added to the assay plate in an 11-point intra plate dose response, 1:3 titration in DMSO with a final concentration range of […]. Vehicle-only plates, with DMSO being pin-transferred to every well, were inserted at the beginning of screening runs to confirm expected assay performance. Activity was normalized to wells containing medium only (-100% activity, full inhibition) and SNCA-luc cells treated with DMSO vehicle control (0% activity), contained on the same plate as test samples.
10; Signals were analyzed, and dose-response curves were fit using the Hill equation. Compounds in curve classes -1.1, -1.2, -2.1, -2.2 in the SNCA-luc assay were considered active. Compounds were eliminated from further consideration if also active (curve class -1.1, -1.2, -1.3, -1.4, -2.1, -2.2, -2.3, -2.4) in the GF-AFC cytotoxicity assay.
Potency is the fitted concentration of half-maximal effect.

Structure (SMILES) | Potency | activity change, negative = cytotoxicity
O=C(c1cccc(C(F)(F)F)c1)N1C[C@@H](CO)[C@H](c2ccccn2)C1 | inactive | 
O=C(Nc1ccccc1)N1CCC(C(=O)N2CCCC(c3nc4ccncc4[nH]3)C2)CC1 (stereo unspecified) | inactive | 
CN(C)c1cccc(-c2cnc(Nc3ccc(N4CCOCC4)cc3)c3c2CCO3)c1 |  | -24.4% [at 87.6 µM]
COCCN1C(=O)c2cccn2CC1CNC(=O)CCc1nc(-c2ccccc2)no1 (stereo unspecified) | inactive | 
COc1cccc(CNC(=O)c2cc(-c3ccccc3)nc3c2cnn3C)c1 | inactive | 
CC(C)c1ccc(S(=O)(=O)N2CCc3nn(C)c(=O)n3CC2)cc1 | inactive | 
FC(F)(F)c1cccc(C2=NOC3(CCCN(Cc4ccccn4)C3)C2)c1 (stereo unspecified) | inactive | 
Cc1ccc(C(=O)N2C[C@@H](CO)[C@H](c3ccncc3)C2)c(C)c1 | inactive | 
O=C(NC[C@H]1OC[C@@H](NCc2ccccn2)[C@@H]1O)C1CCCC1 | inactive | 
Cc1cccc(N2Cc3c(NCCCN4CCCCC4)ncnc3N(C)CC2=O)c1 | inactive | 
Cc1ccnc(NC(=O)C2CC(=O)N(c3n[nH]c4cc(Br)ccc34)C2)c1 (stereo unspecified) | inactive | 
O=C1NCCCCCN(S(=O)(=O)c2ccc3c(c2)CCC3)[C@H]2CCCC[C@@H]12 | inactive | 
CCOc1ccc(N(Cc2ccccc2)C(=O)c2nc(S(C)(=O)=O)ncc2Cl)cc1 | 5.62 µM (active) | 
COc1ccc(-c2cc3c(nc2-c2ccccc2)nc(C(=O)NCCN(C)C)n3C)cc1OC | inactive | 
COc1cccc(-c2cccc(CN3CCCC3C(=O)NCC(C)C)c2)c1 (stereo unspecified) | inactive | 
CCCCS(=O)(=O)N1CCCC(Cn2c(C3CC3)nc3cccnc32)C1 (stereo unspecified) | inactive | 
Cc1ccc(NC(=O)CN2CC3CC(C2)[C@H]2CCCC(=O)N2C3)cc1 (stereo partly specified) | inactive | 
COc1ccc(C(=O)N2C(C(=O)NCC(C)C)COC23CCN(C(=O)C2CCC2)CC3)cc1 (stereo unspecified) | inactive | 
COCC(=O)N[C@H]1C[C@H]2C(=O)Nc3ccc(/C=C/c4ccc(OC)cc4)cc3C(=O)N2C1 | inactive | 
O=C(NCc1ccnc2[nH]ccc12)c1ccccn1 | inactive | 
O=C(NCc1cccnc1)c1cn2cc(-c3cccc(C(F)(F)F)c3)sc2n1 | inactive | 
COCC1CN(C2CCC2)CC12CCN(C(=O)c1ccc(C)s1)CC2 (stereo unspecified) | inactive | 
CN(Cc1cccnc1)C1CN(C(=O)Nc2ccccc2F)C1 | inactive | 

Structure (SMILES) | Potency | activity change, negative = cytotoxicity
CCOC(=O)C1CCCN(C(=O)C2CCc3nnc(CN[S+](C)(=O)[O-])n32)C1 (stereo unspecified) | inactive | 
Cc1noc(C)c1CNC(=O)[C@H]1CN(Cc2ccccc2)C[C@H]1C(=O)O | inactive | 
COc1ccc(CNC[C@H]2O[C@H](Cc3cc(-c4ccc(OC)cc4)on3)CC[C@@H]2O)cc1 | inactive | 
CCN1CCN(C(=O)c2cn3cc(-c4ccc(C(F)(F)F)cc4)sc3n2)CC1 | inactive | 
O=C1CC(c2ccccc2)N(Cc2cn[nH]c2-c2ccc(F)cc2)CCCCCN1 (stereo unspecified) | inactive | 
Oc1ccccc1CN1CCC(O)(c2csc(CN3CCN(c4ccccn4)CC3)n2)CC1 | inactive | 
O=C1CCC2(CCN(Cc3ccc4[nH]ccc4c3)CC2)CN1CCc1ccccc1 | inactive | 
O=C(c1ccoc1)N1CCC(N2C(=O)[C@H]3CN(Cc4ccccc4)C[C@H]3C2=O)CC1 | inactive | 
CC(C)NC(=O)N1CC(Oc2ccc(-c3noc(-c4cccnc4)n3)cc2)C1 | inactive | 
CCCNC(=O)N1CCC2(CC1)CC(C(=O)N1CCOCC1)N(C)C2 (stereo unspecified) | inactive | 
COC(=O)CNC(=O)C1CCCN1Cc1ccc(-c2cc(C)cc(C)c2)cc1 (stereo unspecified) | inactive | 
COC[C@@H]1[C@H](NC(=O)C2(Cn3ccnc3)CC2)[C@@H]2CCO[C@H]12 | inactive | 
c1cn(-c2ccc(N3CCCCCC3)nc2)c(-c2cc3n(n2)CCCNC3)n1 | inactive | 
O=C(Nc1cccc(Cl)c1)C1CCCN(c2ccnc3ccnn23)C1 (stereo unspecified) | inactive | 
Cc1ccc(C(=O)N2CCCC(c3nc(C4CCOCC4)no3)C2)cn1 (stereo unspecified) | inactive | 
O=C1NC2(CCN(C(=O)c3ccccc3)C2)COc2ccccc21 (stereo unspecified) | inactive | 
CC1(c2ccccc2)N(Cc2ccc(O)cc2)C(=O)OC12CCN(Cc1ccc(C#N)cc1)CC2 (stereo unspecified) | inactive | 
COc1ccc(-c2nc(C(C)C)nc3c2CCN([S+](=O)([O-])c2cccc(C(F)(F)F)c2)CC3)cc1 | inactive | 
Cc1ccc(CN2CCCN(Cc3ccncc3)C(c3ccccc3)CC(=O)NCC2)s1 (stereo unspecified) | inactive | 
CN(Cc1ccsc1)C(=O)C1CCCN(C2CCN(C(=O)C3CC3)CC2)C1 (stereo unspecified) | inactive | 
COc1ccc(-c2cc(-c3cnc4[nH]ccc4c3)cn3cncc23)cn1 | inactive | 
CSCC(=O)N1CCC2(CC1)CC(c1ccccc1)CN(C)C2 (stereo unspecified) | inactive | 
CCOc1ccc(C(=O)N2C[C@@H](CO)[C@H](c3ccncc3)C2)cc1 | inactive | 
